From ChEMBL document CHEMBL3988442, “University of Dundee, Small-Polar-MMV Screening Library” (2021) come the findings set out here.

What all share (parameters): scale not given: direction of the effect not stated beside the values
In experiment [1] the target is Protein translocase subunit SecA (Escherichia coli (strain K12)) (UniProt P10408). Nature of the experiment: Assay to Identify E. coli SecA ATPase Inhibitors. In kind it is functional. Particulars: 30 µM.
Experiment [2] addresses T1, Ubiquitin-activating enzyme e1, putative (Leishmania donovani (strain BPK282A1)) (UniProt E9BSI1).
T1 sequence (whole entry): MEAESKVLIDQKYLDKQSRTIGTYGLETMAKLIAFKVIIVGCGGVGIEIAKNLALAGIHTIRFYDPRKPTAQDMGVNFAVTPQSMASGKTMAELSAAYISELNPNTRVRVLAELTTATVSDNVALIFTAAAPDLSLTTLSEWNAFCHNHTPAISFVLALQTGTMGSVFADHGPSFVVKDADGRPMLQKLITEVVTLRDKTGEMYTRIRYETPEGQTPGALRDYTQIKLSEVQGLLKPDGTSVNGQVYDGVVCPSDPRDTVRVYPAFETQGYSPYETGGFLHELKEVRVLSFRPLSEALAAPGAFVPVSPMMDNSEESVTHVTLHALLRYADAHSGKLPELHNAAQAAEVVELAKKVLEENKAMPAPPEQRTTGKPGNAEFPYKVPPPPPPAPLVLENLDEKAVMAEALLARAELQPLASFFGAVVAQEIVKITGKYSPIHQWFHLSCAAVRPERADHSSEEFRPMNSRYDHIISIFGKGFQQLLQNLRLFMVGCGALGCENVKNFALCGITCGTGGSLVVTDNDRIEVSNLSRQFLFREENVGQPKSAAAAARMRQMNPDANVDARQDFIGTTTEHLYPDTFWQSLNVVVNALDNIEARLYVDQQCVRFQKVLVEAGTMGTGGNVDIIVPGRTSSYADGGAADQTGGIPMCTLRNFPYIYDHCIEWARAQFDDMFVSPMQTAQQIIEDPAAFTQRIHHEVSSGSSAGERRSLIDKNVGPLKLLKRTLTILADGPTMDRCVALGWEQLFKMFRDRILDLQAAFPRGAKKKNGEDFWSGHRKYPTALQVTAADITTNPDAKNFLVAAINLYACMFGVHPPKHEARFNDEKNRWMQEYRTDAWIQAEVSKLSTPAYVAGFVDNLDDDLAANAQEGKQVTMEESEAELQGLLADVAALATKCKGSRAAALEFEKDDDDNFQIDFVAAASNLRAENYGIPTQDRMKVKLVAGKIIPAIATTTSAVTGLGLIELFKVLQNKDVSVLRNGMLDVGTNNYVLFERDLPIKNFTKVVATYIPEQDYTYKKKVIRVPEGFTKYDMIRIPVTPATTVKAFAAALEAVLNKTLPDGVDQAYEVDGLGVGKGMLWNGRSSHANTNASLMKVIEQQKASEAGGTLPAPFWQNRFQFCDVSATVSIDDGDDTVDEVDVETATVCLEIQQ
Nature of the experiment: Leishmania donovani Ubiquitin Activating Enzyme (LdE1). It is filed as functional. Particulars: 30 µM.

Experiment [3] concerns the target AMP-activated protein kinase, AMPK (Homo sapiens) (UniProt P54646+O43741+P54619+Q9UGJ0+Q9Y478+Q13131+Q9UGI9). The experiment in a line: AMP-dependent Kinase enzyme assay. An in vitro enzyme assay that detects ADP turnover that is directly proportional to AMPK activity. This uses naive AMPK that is activated during the assay with MK-8722. It is filed as functional. Particulars: 30 µM.

In experiment [4] the target is Sialic acid-binding Ig-like lectin 9 (Homo sapiens) (UniProt Q9Y336). Nature of the experiment: Hs-Siglec9 ALPHAscreen SOP 20170721. Particulars: 10 µM. On the technique in general: Alpha assays give light when donor and acceptor beads are brought close together.
Chain of Sialic acid-binding Ig-like lectin 9 (Homo sapiens) (Q9Y336 whole entry): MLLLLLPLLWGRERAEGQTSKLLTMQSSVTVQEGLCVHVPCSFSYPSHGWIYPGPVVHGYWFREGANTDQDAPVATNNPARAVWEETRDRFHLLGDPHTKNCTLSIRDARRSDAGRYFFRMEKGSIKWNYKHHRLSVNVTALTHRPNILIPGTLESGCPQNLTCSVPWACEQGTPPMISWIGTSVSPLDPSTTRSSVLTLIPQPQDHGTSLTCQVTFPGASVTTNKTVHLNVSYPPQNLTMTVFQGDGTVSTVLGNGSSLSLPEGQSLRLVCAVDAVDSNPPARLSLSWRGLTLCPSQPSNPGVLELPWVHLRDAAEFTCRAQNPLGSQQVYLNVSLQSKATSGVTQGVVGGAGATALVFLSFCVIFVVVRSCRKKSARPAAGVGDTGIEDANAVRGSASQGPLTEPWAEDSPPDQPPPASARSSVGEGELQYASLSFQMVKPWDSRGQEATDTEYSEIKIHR
In another experiment the test system is Trypanosoma cruzi. Nature of the experiment: Trypanosoma cruzi phosphomannomutase and mannose-1-phosphate guanylyltransferase assay. In kind it is functional. Particulars: 10 µM.
The target in experiment [5] is T2, Arginase-2, mitochondrial (Homo sapiens) (UniProt P78540).
T2 sequence (whole entry): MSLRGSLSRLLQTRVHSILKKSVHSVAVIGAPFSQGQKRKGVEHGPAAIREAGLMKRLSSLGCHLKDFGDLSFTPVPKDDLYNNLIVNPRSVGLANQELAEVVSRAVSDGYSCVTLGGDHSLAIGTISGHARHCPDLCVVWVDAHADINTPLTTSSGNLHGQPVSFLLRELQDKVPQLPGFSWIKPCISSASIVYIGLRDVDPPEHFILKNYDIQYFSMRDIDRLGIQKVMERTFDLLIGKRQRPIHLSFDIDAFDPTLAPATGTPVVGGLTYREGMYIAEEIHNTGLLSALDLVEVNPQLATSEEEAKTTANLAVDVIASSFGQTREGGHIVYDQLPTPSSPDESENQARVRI
The experiment in a line: in vitro enzyme assay to detect the production of urea directly proportional to the activity of Arginase II. Further: in the data most compounds retested in dose-response had high values. In kind it is functional. Particulars: 33.3 µM.

The target in experiment [6] is T3, Proteasome subunit beta (Trypanosoma cruzi) (UniProt O96673).
T3 sequence (whole entry): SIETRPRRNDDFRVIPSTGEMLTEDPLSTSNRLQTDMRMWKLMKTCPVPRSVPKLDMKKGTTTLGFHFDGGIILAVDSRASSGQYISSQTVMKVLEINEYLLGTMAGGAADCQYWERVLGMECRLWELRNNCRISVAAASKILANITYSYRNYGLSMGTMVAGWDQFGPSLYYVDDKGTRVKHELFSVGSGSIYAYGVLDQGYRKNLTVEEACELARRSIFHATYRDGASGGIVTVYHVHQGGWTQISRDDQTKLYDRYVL
The experiment in a line: Trypanosoma cruzi proteasome chymotrypsin-like activity (TcProtChymo) assay. Further: in the data most compounds retested in dose-response had high values. In kind it is functional. Particulars: 9.37 µM.

For a further experiment, the species on record is Homo sapiens. The experiment in a line: To identify inhibition of the IFN signalling (Jak-Stat) pathway via expression of an eGFP reporter gene under the control of an IFN-stimulated response element (ISRE) containing MxA promoter. Particulars: 30 µM. It is filed as functional.
Experiment [7] deals with T4, Tyrosyl-tRNA synthetase, putative (Trypanosoma cruzi (strain CL Brener)) (UniProt Q4DSP6).
T4 sequence (whole entry): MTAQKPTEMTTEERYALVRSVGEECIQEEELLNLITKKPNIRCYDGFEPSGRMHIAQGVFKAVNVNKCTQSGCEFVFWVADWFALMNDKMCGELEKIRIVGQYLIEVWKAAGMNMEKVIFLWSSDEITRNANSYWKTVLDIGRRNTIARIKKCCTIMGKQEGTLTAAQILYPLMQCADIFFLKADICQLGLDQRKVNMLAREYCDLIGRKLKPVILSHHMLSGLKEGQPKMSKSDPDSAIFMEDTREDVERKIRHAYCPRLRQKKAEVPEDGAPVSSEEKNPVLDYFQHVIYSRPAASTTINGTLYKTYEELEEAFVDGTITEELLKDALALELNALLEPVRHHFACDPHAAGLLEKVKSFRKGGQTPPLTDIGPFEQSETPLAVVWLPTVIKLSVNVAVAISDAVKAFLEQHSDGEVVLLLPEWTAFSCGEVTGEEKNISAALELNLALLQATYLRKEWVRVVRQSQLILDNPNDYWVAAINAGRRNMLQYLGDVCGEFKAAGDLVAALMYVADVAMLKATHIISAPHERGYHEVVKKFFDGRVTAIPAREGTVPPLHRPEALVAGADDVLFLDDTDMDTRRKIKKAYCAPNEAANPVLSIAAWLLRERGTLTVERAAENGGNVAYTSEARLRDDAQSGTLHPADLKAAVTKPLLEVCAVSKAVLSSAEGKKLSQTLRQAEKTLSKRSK
Nature of the experiment: Trypanosoma cruzi tyrosyl tRNA synthetase (TcYRS) _High Tyrosine SOP. Further: in the data most compounds retested in dose-response had high values. It is filed as functional. Particulars: 30 µM.

The target in experiment [8] is T4, Tyrosyl-tRNA synthetase, putative (Trypanosoma cruzi (strain CL Brener)). The experiment in a line: Trypanosoma cruzi tyrosyl tRNA synthetase (TcYRS) SOP. It is filed as functional. Particulars: 30 µM.
Experiment [9] concerns the target Chromo domain-containing protein 1 (Saccharomyces cerevisiae (strain ATCC 204508 / S288c) (Baker's yeast)) (UniProt P32657). The experiment in a line: ScCHD-1 Enzyme Inhibition Assay. Further: in the data most compounds retested in dose-response had high values. Particulars: 30 µM. In kind it is functional.

For some of these results: Potency and affinity values are given separately.

Chain of Protein translocase subunit SecA (Escherichia coli (strain K12)) (P10408 whole entry): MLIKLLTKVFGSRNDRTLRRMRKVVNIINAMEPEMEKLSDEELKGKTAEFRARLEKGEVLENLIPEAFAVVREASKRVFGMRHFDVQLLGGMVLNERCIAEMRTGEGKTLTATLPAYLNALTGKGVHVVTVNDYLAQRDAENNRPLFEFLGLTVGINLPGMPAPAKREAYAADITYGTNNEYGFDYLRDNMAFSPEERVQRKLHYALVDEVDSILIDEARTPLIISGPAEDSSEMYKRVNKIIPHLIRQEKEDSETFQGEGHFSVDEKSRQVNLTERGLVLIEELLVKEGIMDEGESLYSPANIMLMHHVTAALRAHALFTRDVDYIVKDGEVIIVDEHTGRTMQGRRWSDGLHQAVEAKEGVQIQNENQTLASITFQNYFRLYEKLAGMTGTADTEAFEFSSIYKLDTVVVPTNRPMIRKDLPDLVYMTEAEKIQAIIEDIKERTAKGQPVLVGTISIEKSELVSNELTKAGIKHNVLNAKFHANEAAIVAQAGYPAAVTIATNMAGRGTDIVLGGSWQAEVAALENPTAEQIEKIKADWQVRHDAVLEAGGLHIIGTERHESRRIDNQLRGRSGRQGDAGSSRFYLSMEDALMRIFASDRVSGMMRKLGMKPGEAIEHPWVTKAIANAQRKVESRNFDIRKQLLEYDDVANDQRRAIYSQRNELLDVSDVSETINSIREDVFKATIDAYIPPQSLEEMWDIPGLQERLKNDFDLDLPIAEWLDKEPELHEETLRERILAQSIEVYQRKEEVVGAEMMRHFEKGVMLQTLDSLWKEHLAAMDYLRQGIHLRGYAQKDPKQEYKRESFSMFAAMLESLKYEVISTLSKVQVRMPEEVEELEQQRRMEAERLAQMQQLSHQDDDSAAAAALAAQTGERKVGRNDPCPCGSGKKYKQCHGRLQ
Chain of Chromo domain-containing protein 1 (Saccharomyces cerevisiae (strain ATCC 204508 / S288c) (Baker's yeast)) (P32657 whole entry, the tested form may be a part): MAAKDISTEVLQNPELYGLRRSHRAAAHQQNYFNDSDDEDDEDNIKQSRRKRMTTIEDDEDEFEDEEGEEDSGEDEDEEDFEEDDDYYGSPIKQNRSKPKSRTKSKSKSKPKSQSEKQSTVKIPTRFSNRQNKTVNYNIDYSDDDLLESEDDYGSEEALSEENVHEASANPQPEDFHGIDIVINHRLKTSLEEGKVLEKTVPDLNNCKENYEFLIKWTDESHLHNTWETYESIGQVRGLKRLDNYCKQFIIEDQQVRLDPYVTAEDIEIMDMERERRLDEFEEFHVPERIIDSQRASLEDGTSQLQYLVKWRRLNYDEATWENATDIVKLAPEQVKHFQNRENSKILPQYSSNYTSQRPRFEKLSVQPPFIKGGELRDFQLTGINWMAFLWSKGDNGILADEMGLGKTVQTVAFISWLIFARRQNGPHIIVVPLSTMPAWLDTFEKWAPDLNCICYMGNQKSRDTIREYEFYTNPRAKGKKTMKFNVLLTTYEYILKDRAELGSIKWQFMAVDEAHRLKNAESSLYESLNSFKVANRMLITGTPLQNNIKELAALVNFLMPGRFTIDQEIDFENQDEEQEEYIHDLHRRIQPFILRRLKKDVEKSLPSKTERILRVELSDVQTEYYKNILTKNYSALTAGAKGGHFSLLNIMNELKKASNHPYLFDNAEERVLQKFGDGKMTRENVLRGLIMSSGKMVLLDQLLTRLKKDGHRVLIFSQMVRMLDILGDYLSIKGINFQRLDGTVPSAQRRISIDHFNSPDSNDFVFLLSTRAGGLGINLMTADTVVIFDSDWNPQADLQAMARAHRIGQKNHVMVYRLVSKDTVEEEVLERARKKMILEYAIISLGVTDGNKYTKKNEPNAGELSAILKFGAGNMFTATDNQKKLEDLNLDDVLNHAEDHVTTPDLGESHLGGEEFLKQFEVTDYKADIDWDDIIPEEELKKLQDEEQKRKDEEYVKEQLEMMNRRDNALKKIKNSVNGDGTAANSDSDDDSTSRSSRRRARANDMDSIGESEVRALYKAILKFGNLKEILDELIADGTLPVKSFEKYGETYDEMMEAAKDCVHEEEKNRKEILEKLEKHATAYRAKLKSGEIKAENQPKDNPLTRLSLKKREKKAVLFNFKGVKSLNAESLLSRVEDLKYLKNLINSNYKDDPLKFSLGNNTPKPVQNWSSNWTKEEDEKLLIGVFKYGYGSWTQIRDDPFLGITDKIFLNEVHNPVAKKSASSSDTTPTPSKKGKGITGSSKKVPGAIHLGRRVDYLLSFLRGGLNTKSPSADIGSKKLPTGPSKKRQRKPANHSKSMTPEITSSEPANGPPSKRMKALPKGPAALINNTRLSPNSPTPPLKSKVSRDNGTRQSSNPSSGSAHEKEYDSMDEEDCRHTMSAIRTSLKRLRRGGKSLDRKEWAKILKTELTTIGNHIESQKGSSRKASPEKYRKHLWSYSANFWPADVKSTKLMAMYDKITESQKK

In the case of `COc1ccc(CN2C[C@@H]3OCCN(CC4CCCO4)[C@@H]3C2)cc1` (stereo partly specified), the Percent Effect in experiment [1] was -0.662%; in experiment [2] it was 10.8%; in [3], 2.03%; in [4] it was -5.49%; in the experiment on Trypanosoma cruzi, 6.16%; in experiment [5] it was -4.78%. The Percent Effect in [6] was 17.3%; in the experiment listed under Homo sapiens, 3.23%; in experiment [7] it was 3.24%; in experiment [8] it was 12.8%; in experiment [9] it was 5.65%.

As to `CCOc1cc(/C=C/c2ncc(C(=O)O)s2)cc(Cl)c1OC`, the Percent Effect in [1] was -1.71%; in experiment [2], 8.86%; in experiment [3], 6.6%; in [4], 1.04%; in the experiment with Trypanosoma cruzi it was -7.28%; in [5] it was -4.52%. Moreover, the Percent Effect in experiment [6] is 12.3%; in the experiment filed under Homo sapiens, 10.1%; in [7], 0%; in experiment [8] it was 7.59%; in [9], -21.1%.

Regarding `CC(C)CNC(=O)Nc1ccc(CN2CCOC2=O)cc1`, the Percent Effect in experiment [1] was -6.23%; in experiment [2] it was -15.3%; in experiment [3] it was -5.54%; in experiment [4], 6.22%; in the experiment on Trypanosoma cruzi, -2.23%; in experiment [5], 0.442%. The Percent Effect is 12.8% in experiment [6]; 25.7% in the experiment listed under Homo sapiens; -7.37% in experiment [7]; -25.6% in [8]; -1.07% in [9].

For `CC(C)(C)c1nnc(CN2CCOC(Cn3cccn3)C2)o1` (stereo unspecified), the Percent Effect in experiment [1] was -3.67%; in [2], 15.2%; in [3], -3.73%; in [4], 9.59%; with Trypanosoma cruzi it was 5.38%; in experiment [5], 1.9%. The Percent Effect in [6] was 5.16%; in the experiment listed under Homo sapiens, 14.4%; in [7], 5.42%; in [8] it was 16.5%; in experiment [9] it was -5.63%.

Take `CC(C)CN1CCC2(C=C(C(=O)N3CCCC3)c3ccccc32)CC1`: the Percent Effect was -2.44% in experiment [1]; 0% in [2]; -1.76% in experiment [3]; 3.68% in experiment [4]; -6.76% with Trypanosoma cruzi; -56.8% in experiment [5]. In addition, the Percent Effect in [6] was 7.35%; in the experiment filed under Homo sapiens, 1.33%; in experiment [7], 5.21%; in experiment [8], 10%; in experiment [9], -7.39%.

For the molecule `O=C(CO)N1C[C@H]2CC[C@@H]1CN(C1Cc3ccccc3C1)C2`, the Percent Effect in experiment [1] was -5.84%; in experiment [2], 5.41%; in experiment [3], -17.8%; in experiment [4], -1.59%; in the experiment with Trypanosoma cruzi it was -1.86%; in experiment [5] it was 1.74%. The Percent Effect in experiment [6] was 5.75%; in the experiment filed under Homo sapiens, 3.96%; in experiment [7] it was 1.07%; in experiment [8], 8.64%; in [9], -4.67%.

On to `CS(=O)(=O)CCNC(=O)C1(c2cccc(Cl)c2)CCCCC1`, for which the Percent Effect is -7.1% in experiment [1]; -1.39% in experiment [2]; 0.793% in [3]; -3.56% in [4]; -1.46% in the experiment with Trypanosoma cruzi; -2.65% in experiment [5]. Further, the Percent Effect in [6] is 6.14%; in the experiment filed under Homo sapiens it was 13.7%; in [7], -4.21%; in experiment [8] it was -7.69%; in experiment [9], -0.434%.

As to `Cc1cc(C(=O)NCCN2CCCC(C)C2)nn1C` (stereo unspecified), the Percent Effect is -4.5% in [1]; 5.2% in experiment [2]; -3.57% in experiment [3]; -8.23% in experiment [4]; -0.187% in the experiment on Trypanosoma cruzi; 0% in experiment [5]. The Percent Effect in experiment [6] is 0.169%; in the experiment listed under Homo sapiens, 27.8%; in experiment [7] it was 3.88%; in experiment [8], 7.32%; in [9], -0.528%.

For the molecule `CC(O)CN1CCN(C(=O)CN(C)c2ccc(Cl)cn2)CC1` (stereo unspecified), the Percent Effect in experiment [1] is -0.0278%; in experiment [2], -2.7%; in experiment [3] it was -4.09%; in experiment [4], 7.01%; with Trypanosoma cruzi it was -1.93%; in experiment [5] it was -2.38%. The Percent Effect in experiment [6] was 14.8%; in the experiment filed under Homo sapiens it was 14.1%; in experiment [7], 4.76%; in experiment [8] it was 7.32%; in [9], -3.67%.

As for `Cc1ccc(F)cc1NC(=O)NCC(C)N1CCOCC1` (stereo unspecified), the Percent Effect is -1.78% in [1]; 18.9% in [2]; 0.541% in experiment [3]; -0.431% in experiment [4]; 0.391% in the experiment with Trypanosoma cruzi; 1.25% in experiment [5]. Moreover, the Percent Effect in [6] was determined as 9.55%; in the experiment listed under Homo sapiens it was 14.3%; in experiment [7], 11.9%; in experiment [8], 18.3%; in experiment [9], 3.74%.

Regarding `CC(C)NC(=O)N1CCN(C(=O)N(C)C)CC2(CC(=O)N(C)C2)C1` (stereo unspecified), the Percent Effect was -3.05% in experiment [1]; 13.5% in experiment [2]; -4.22% in [3]; 1.04% in [4]; 1.56% in the experiment on Trypanosoma cruzi; 6.25% in [5]. The Percent Effect was 18.5% in experiment [6]; 7.62% in the experiment listed under Homo sapiens; 8.91% in [7]; 13.4% in experiment [8]; -7.18% in experiment [9].
